An excerpt weighted towards active compounds, which were near 3% of everything screened.
Mtb FBA inh = Mtb fructose-bisphosphate aldolase inhibition; 2.3% of 360,000 active; inhibition, % at 1 µM; AID 588726; P9WQA3; purified M. tuberculosis FBA, fluorescence read-out;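 further: 0% = vehicle and 100% = reference inhibitor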
Target sequence (P9WQA3 whole entry, looked up): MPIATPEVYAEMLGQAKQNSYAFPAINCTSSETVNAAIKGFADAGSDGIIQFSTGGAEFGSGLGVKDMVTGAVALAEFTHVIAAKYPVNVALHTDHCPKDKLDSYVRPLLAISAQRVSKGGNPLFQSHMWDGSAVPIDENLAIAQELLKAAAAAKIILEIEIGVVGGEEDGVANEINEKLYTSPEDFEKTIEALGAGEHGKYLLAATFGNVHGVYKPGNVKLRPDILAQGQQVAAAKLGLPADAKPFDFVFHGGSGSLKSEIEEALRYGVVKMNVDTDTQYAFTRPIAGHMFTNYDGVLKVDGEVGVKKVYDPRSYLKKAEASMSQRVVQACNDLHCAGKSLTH
GDH-TPI counter-1 = GDH-TPI coupled enzyme inhibition counter-screen. inhibition, % at 4.8 µM. GDH-TPI coupled enzyme counterscreen, NADH absorbance. AID 588335. 1.2% of 360,000 active; in the data active means inhibition above about 30%;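 further: 0% = DMSO wells and 100% = wells lacking the enzyme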
Vc quorum ag = induces V. cholerae light production without autoinducers; 0.16% of 350,000 active; V. cholerae BH1578 lux reporter, luminescence, 6 h; activation, % at 18.7 µM; AID 588436; in the data active means activation mostly above about 9.7%, no sharp cut-off
BioA inh = BioA (M. tuberculosis) enzyme inhibition; AID 602481; 0.096% of 360,000 active; inhibition, % at 9.99 µM; purified M. tuberculosis BioA enzyme, plate reader; in the data active means inhibition above about 40%
Mtb FBA confirm = Mtb FBA inhibition, confirmed | AID 651616 | inhibition, % at 1 µM | 78% of 5,600 active | shares compounds with Mtb FBA inh | purified M. tuberculosis FBA, fluorescence read-out;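 further: 0% = vehicle wells and 100% = reference inhibitor wells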
GDH-TPI counter-2 = GDH-TPI inhibition counter-screen for FBA inhibitors; shares compounds with Mtb FBA inh; GDH-TPI coupled enzyme counterscreen, fluorescence; inhibition, % at 1 µM; 81% of 5,600 active; in the data active means inhibition above about 10%
* = called active by the depositor; i = inactive; . = no result given; + = active, no number. Unless noted, no stated cut-off is given here; in the data, active means inhibition above about 27%; inactive means the rest.

SMILES | Mtb FBA inh | GDH-TPI counter-1 | Vc quorum ag | BioA inh | Mtb FBA confirm | GDH-TPI counter-2
CN(CC(=O)Nc1ccc(F)c(F)c1F)C(=O)C1CCCO1 (stereo unspecified) | 5.3 | 1.8 | i | 1.8 | . | .
Cc1ccc(-c2nc3ncccn3c2Nc2ccc3c(c2)OCCO3)cc1 | -3.4 | 6.2 | -2.2 | 0.5 | . | .
Cc1cc(C)c(NC(=O)CNC(=O)c2cc(C3CC3)nc3c2cnn3C(C)C)c(C)c1 | 34.5* | 8.0 | -3.0 | -1.6 | 120.9* | 92.2*
CCCCn1nc(C(=O)N(C)C2CCCCC2)c2ccccc2c1=O | -0.8 | -4.7 | i | 0.5 | . | .
Cn1c(=O)c(=O)n(C)c2cc(S(=O)(=O)N3CCOCC3)ccc21 | 5.2 | 0.6 | -0.2 | -0.7 | . | .
CN1CCN(C(=O)C[C@H]2C[C@H]3c4cc(NC(=O)C5CCOCC5)ccc4O[C@H]3[C@@H](CO)O2)CC1 | . | . | . | -1.4 | . | .
Cc1cccc(CN2C(=O)N/C(=C/c3ccc(C)s3)C2=O)c1 | -1.0 | 25.0 | 2.8 | . | . | .
CCCCn1c(=O)c(C=Nc2ccc(Cl)cc2)c(O)n(Cc2ccco2)c1=O | 1.6 | 11.2 | -0.4 | . | . | .
CCN(CC)CCNc1cc(C)c(C#N)c2nc3ccccc3n12 | 86.0* | 12.7 | -0.4 | -2.6 | 23.6 | 16.5*
Cc1cccc(C2Nc3ccccc3C(=O)N2c2ccccc2)n1 (stereo unspecified) | 61.4* | -2.4 | -3.6 | -1.0 | 47.2* | 46.4*
CCCCC(c1nnnn1CCOC)N1CCN(CC)CC1 (stereo unspecified) | 38.2* | 8.7 | i | -1.1 | 91.0* | 61.8*
COc1cc(-c2nc3ccc(C)cn3c2NCc2ccccc2)ccc1-c1cccc(Cl)c1 | 39.5* | 8.8 | i | -2.3 | 8.2 | -2.1
CCOC(=O)C1CCN(C(=O)c2cc3c(s2)-c2ccccc2OC3)CC1 | 85.4* | 25.7 | -0.9 | -1.4 | 3.1 | -3.2
COc1ccc2oc(C(=O)OCC(=O)N3CC(C)OC(C)C3)c(C)c2c1 (stereo unspecified) | 36.2* | -11.0 | 0.1 | -1.3 | 25.0 | 22.8*
N#Cc1nc(-c2ccccc2Cl)oc1NCc1ccco1 | 8.9 | 9.0 | -5.0 | 1.7 | . | .
CC(C)CC#Cc1ccc2c(c1)O[C@@H](CN(C)C(=O)c1ccccc1F)[C@H](C)CN([C@@H](C)CO)S2(=O)=O | . | . | . | 3.0 | . | .
COc1ccc2cc(C(=O)C3CCCN(C(=O)c4csnn4)C3)ccc2c1 (stereo unspecified) | 95.8* | 25.6 | -0.7 | . | 43.8* | 35.0*
O=C(C[C@H]1CC[C@H]2NC[C@@H](O)COC[C@@H]2O1)Nc1ccccc1 | . | . | . | -2.4 | . | .
O=C(O)c1ccccc1Nc1ccccc1C(=O)O | 1.9 | 18.6 | -0.2 | 0.5 | . | .
C[C@@H]1CCCCO[C@H](CN(C)S(=O)(=O)c2cccs2)[C@@H](C)CN([C@@H](C)CO)C(=O)c2cc(NC(=O)CCCN(C)C)ccc2O1 | . | . | . | -2.3 | . | .
CC(C)NC(=O)C1Cc2c(-c3ccc4c(c3)OCO4)ccnc2O1 (stereo unspecified) | 51.8* | 3.5 | -0.3 | 3.1 | 111.4* | 91.1*
CCOc1ccc(Oc2c(C)oc3cc(O)ccc3c2=O)cc1 | 43.8* | 9.1 | -8.7 | -1.4 | + | 159.7*
O=S(=O)(c1ccccc1)N1CCCCN2[C@H](CO)[C@@H](c3ccc(C#Cc4ccccc4)cc3)[C@H]2C1 | . | . | . | -0.9 | . | .
COc1ccc(-c2ccc(-c3noc(C4CCCCC4)n3)c(OC)n2)cc1 | 28.3* | 6.9 | 1.1 | . | + | +
CCOc1ccc2oc(C(=O)NCC(C)(C)CN(C)C)c(C)c2c1 | 44.4* | 12.1 | i | . | 116.2* | 85.6*
SMILES | Mtb FBA inh | GDH-TPI counter-1 | Vc quorum ag | BioA inh | Mtb FBA confirm | GDH-TPI counter-2
COc1ccc(C(=O)NNC(=O)c2ccc3ccccc3c2O)cc1 | 2.0 | 9.4 | -4.7 | -0.6 | . | .
Cc1ccc(S(=O)(=O)Nc2ccc3c(c2)C(=O)N([C@@H](C)CO)C[C@@H](C)[C@H](CN(C)C(=O)NC(C)C)O3)cc1 | . | . | . | -2.8 | . | .
COc1ccccc1S(=O)(=O)N1C[C@H](O)COC[C@@H]2O[C@@H](CC(=O)O)CC[C@H]21 | . | . | . | -1.4 | . | .
COc1ccccc1-c1oc2ccccc2c1C#CCCO | 65.2* | 20.2 | -4.5 | -1.3 | 6.5 | 4.5
CCOC(=O)N1CCN(C(=O)c2cccn3c(=O)c4sccc4nc23)CC1 | 66.1* | 53.3* | i | 35.8 | 9.1 | -5.8
Cc1ccc2[nH]c3c(c2c1)CCNC3=O | 75.4* | 11.1 | -0.5 | -0.5 | 112.7* | 93.3*
COc1ccc(/C=C\c2cc(OC)c(OC)cc2CC[N+](C)(C)C)cc1OC | 33.5* | 20.8 | 1.1 | 4.7 | 0.3 | -2.6
Cc1cc2cc(CCNS(C)(=O)=O)c(=O)[nH]c2cc1C | 3.2 | 10.1 | -0.5 | -2.2 | . | .
COC(=O)C1CCN(C(=O)COC(=O)c2cc(-c3ccccc3)nc3ccc(OC)cc23)CC1 | 82.6* | 22.0 | -0.4 | -1.7 | 58.0* | 51.2*
CN1CCN(c2cc(-c3ccccc3)nc3cc(-c4ccc(F)cc4)nn23)CC1 | 25.8 | 3.4 | 4.5 | . | . | .
CS(=O)(=O)Nc1ccccc1C(=O)NCC1(N2CCCCC2)CCCCC1 | 44.6* | -2.2 | -0.3 | . | 8.9 | -5.0
CS(=O)(=O)c1ccc2nc(NC(=O)c3ccc(NS(=O)(=O)c4ccc(F)c(F)c4)cc3)sc2c1 | 71.0* | 59.8* | i | -1.4 | 79.0* | 81.8*
N=C1C(c2nc3ccccc3c(=O)[nH]2)=C(O)CN1CCO | 16.7 | 1.2 | -7.7 | -1.6 | . | .
Cc1cc(=O)oc2cc(NC(=O)CN3C(=O)NC(C)(c4ccccc4)C3=O)ccc12 (stereo unspecified) | 61.1* | 11.4 | i | -1.7 | 136.9* | 103.0*
CCCN(C)C[C@H]1Oc2cc(-c3cncnc3)ccc2S(=O)(=O)N([C@H](C)CO)C[C@H]1C | . | . | . | 1.7 | . | .
CCNC(=O)NC(=O)C(C)OC(=O)c1oc2ccc(OC)cc2c1C (stereo unspecified) | 43.6* | 21.6 | 5.9 | -0.8 | 1.8 | -4.9
C[C@@H]1CCCCO[C@H](CN(C)S(=O)(=O)c2ccccc2)[C@H](C)CN([C@H](C)CO)C(=O)c2cc(NS(=O)(=O)c3ccccc3)ccc2O1 | . | . | . | -2.8 | . | .
O=C(NCCc1ccccc1)C1CC(=O)N(c2ccc3c(c2)OCCO3)C1 (stereo unspecified) | 28.2* | -1.8 | 0.8 | . | 38.4* | 20.6*
CC(Oc1ccc2c3c(c(=O)oc2c1)CCC3)C(=O)NCC1CCC(C(=O)O)CC1 (stereo unspecified) | 21.1 | 13.9 | -0.4 | 2.1 | . | .
COc1ccccc1CNC(=O)c1ccc(NS(C)(=O)=O)cc1 | 4.8 | -2.5 | 1.0 | 0.1 | . | .
CCN(CC)CCNC(=O)c1ccccc1N | 59.9* | -4.5 | 0.7 | -2.0 | 140.2* | 121.1*
COc1ccc(NC(=O)C2Cc3c(-c4ccc5c(c4)OCO5)ccnc3O2)cc1OC (stereo unspecified) | 48.0* | 6.2 | i | 4.0 | 27.5* | 19.4*
CCCc1cc(NCCCN2CCOCC2)n2c(nc3ccccc32)c1C#N | 100.8* | 4.1 | -1.0 | -1.6 | 53.7* | 41.2*
COc1cc(/C=C(/C#N)c2nc3ccccc3[nH]2)ccc1OCc1ccc(C(=O)O)o1 | 4.6 | 23.6 | -12.5 | 16.4 | . | .
O=C(N/N=C\c1ccoc1)c1ccco1 | 4.8 | -4.6 | i | 4.2 | . | .
